# GASC-1 inh: human JMJD2C demethylase inhibition. GST-JMJD2C(1-420) H3K9me3 demethylation, DELFIA europium. inhibition, % at 2.35 µM. AID 2099. Q9H3R0. 0.069% of 330,000 active;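 active = more than half of a compound's replicate wells show inhibition beyond 50%, single wells judged on their own value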;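 also: signal counts dimethyl H3K9 product captured on neutravidin plate; 0% = median of DMSO wells and 100% = 0.3 times that DMSO median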
# PP1 counter: PP1-alpha (human) inhibition in PP5 counter-screen | P62136 | purified PP1alpha, OMFP fluorescence | inhibition, % at 6.7 µM | 0.9% of 320,000 active | AID 2235;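 active = inhibition above the mean inhibition of all tested compounds plus 3 SD, computed separately for each screening campaign, cut at about 15% in these data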
# Target sequence (P62136 whole entry, looked up): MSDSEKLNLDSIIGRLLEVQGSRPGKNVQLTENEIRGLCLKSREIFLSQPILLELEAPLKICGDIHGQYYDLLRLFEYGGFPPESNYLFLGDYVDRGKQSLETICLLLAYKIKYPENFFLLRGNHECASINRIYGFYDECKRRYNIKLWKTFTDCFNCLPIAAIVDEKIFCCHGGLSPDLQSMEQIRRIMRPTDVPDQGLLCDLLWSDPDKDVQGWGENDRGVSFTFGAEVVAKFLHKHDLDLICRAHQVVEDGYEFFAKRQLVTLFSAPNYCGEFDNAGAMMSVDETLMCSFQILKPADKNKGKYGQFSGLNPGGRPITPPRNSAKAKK
# NR1D1 modulator: modulates human Rev-erb alpha binding to DNA; P20393; activity, % at 10 µM; AID 1259318; 0.79% of 370,000 active; Rev-erbα–FITC-DNA binding, fluorescence polarization, 90 min;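 active = activity above about 14%, limit read from the data; passing the limit was not always enough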;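 also: 0% = DMSO wells with 35 nM protein and 100% = DMSO wells with 750 nM protein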
# proKLK7 act: proKLK7 (human) activation, primary screen; AID 652039; activation, % at 7 µM; purified proKLK7, EDANS-DABCYL substrate fluorescence; 100% is mature enzyme control, 0% vehicle; P49862; 0.9% of 370,000 active;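 active = activation above the mean of all tested compounds plus 3 SD, computed per campaign excluding outliers beyond control limits, cut at about 13% in these data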
# Target sequence (P49862 whole entry, looked up): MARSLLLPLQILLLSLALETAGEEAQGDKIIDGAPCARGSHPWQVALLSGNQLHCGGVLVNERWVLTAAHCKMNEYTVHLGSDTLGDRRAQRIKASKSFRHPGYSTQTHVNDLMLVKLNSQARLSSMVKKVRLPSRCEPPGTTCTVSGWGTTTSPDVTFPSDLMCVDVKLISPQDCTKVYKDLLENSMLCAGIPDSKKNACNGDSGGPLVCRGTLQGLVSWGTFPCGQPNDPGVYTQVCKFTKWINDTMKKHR
# PG9 binder: PG9 antibody binding by small molecule; TR-FRET gp120-PG9 antibody binding; inhibition, % at 6.7 µM; 0.43% of 360,000 active; in the data active = inhibition above about 8.5%
# PP5 inh: inhibitors of human protein phosphatase 5 (PP5) | P53041 | purified PP5c, OMFP substrate fluorescence | inhibition, % at 6.7 µM | 0.18% of 320,000 active | AID 1987;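 active = inhibition above the campaign's mean inhibition across all tested compounds plus 3 SD, cut at about 9.5% in these data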;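 also: 0% = DMSO only and 100% = 100 µM cantharidin control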
# KLK7 act conf: proKLK7 activation, confirmation. shares compounds with proKLK7 act. purified proKLK7, EDANS-DABCYL substrate fluorescence; scaled: vehicle 0, mature enzyme 100. activation, % at 7 µM. 68% of 3,200 active;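 active = activation, as change over the incubation, above the mean of all tested compounds plus 3 SD, cut at about 13% in these data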
# EDANS interfere: counter-screen for kallikrein-7 activators: EDANS-DABCYL optical interference; shares compounds with proKLK7 act; EDANS-DABCYL substrate fluorescence interference, no enzyme, 4 h; solvent 0%, active enzyme control 100%; activation, % at 7 µM; 80% of 3,200 active;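 active = activation above the all-compound mean plus 3 SD, ignoring values outside control-based bounds, cut at about 4.8% in these data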;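 also: value is the 4 h activation minus the activation read at time zero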
# K7 EDANS ctr: counter-screen for kallikrein-7 activators: EDANS-DABCYL interference, dose response. EDANS-DABCYL peptide fluorescence interference, no enzyme. shares compounds with proKLK7 act. 20% of 250 active. EC50, µM;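 active = compounds that raise the fluorescence signal in this interference counterscreen, with EC50 at or below 10 µM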;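 also: intact quenched peptide substrate alone read at 355 nm excitation and 520 nm emission; signal is fluorescence gain from T0 to T4 after four hours at room temperature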
# Numbers without * were called inactive; / = no result given. A selection: hits, their analogues and other compounds. The true share with any hit is near 2.8%.
SMILES,GASC-1 inh,PP1 counter,NR1D1 modulator,proKLK7 act,PG9 binder,PP5 inh,KLK7 act conf,EDANS interfere,others
CCCCOCCCNC(=O)C[C@H]1C[C@@]2(C(=O)OCC)CCCC3=C2N(CCC3)C1=O,/,/,0.7,0.7,/,/,/,/,
Cc1ccc2nc(N3CCN(C(=O)CCC(=O)O)CC3)nc(-c3ccccc3)c2c1,23.5,2.2,-6.1,27.5*,-2.2,-0.6,-40.0,-56.5,
COc1ccc(-n2c(SCC(=O)Nc3ccc(Oc4ccccc4)cc3)nnc2-c2ccc(C)cc2)cc1,/,/,-8.5,0.1,/,/,/,/,
CC1CCCN(Cc2c(O)ccc3c(=O)c(-c4ccc(Cl)cc4)coc23)C1 (centres undefined),2.4,/,-3.0,-0.8,0.4,/,/,/,
CCCOc1ccc(N2C(=O)CC(N(O)c3ccccc3)C2=O)cc1 (centres undefined),-2.7,1.8,-3.9,111.6*,-1.3,1.1,120.0*,124.8*,
CCOC(=O)c1cc2sc(C)cc2n1CC(=O)Nc1ccc2c(c1)OCCO2,-12.9,-2.9,3.3,0.1,0.6,3.9,/,/,
O=C(Nc1ncccn1)c1ccc([N+](=O)[O-])o1,3.0,-1.6,2.3,816.6*,-3.6,-1.2,834.0*,834.5*,
CCOC(=O)C1=C(C(=O)OCC)C2N(Cc3ccc(Br)cc3)c3ccccc3[C@@]23C[C@@H](C(=O)OC)N(S(=O)(=O)c2ccc(Br)cc2)C3=N1 (some centres undefined),/,/,2.0,0.1,-2.8,/,/,/,
CCCCN1CC(O)=C(c2nc(-c3ccc(Br)cc3)cs2)C1=N,7.8,6.9,-19.6,-0.1,1.1,-2.0,/,/,
C[C@]12c3[nH]c4cc(-c5ccco5)ccc4c3CCN1C(=O)[C@@H](CC(=O)NCc1ccco1)C[C@@H]2C(=O)N1CCCCC1,/,/,3.2,84.3*,-0.7,/,44.7*,81.8*,
CCOC(=O)c1c(-c2ccccc2)oc2ccc(OC(C)C(=O)O)cc12 (centres undefined),1.6,-5.1,3.7,36.2*,0.4,0.8,6.1,-15.3,
COc1ccc2c3c([nH]c2c1)[C@]1(NCC3)C(=O)N(C)c2ccc(Cl)cc21,/,/,1.7,0.4,/,/,/,/,
O=C(NCc1ccco1)O[C@@H]1CC[C@@]23CCCN2C(=O)CCC[C@H]3C1,/,/,4.5,/,/,/,/,/,
O=C(COC(=O)c1ccccc1SCC(=O)NC1CCS(=O)(=O)C1)NC1CCS(=O)(=O)C1 (centres undefined),-0.8,2.1,-2.9,14.1*,0.6,1.8,19.0*,19.0*,
CC(=NN1CCN(c2ccccn2)CC1)c1ccccc1O,/,/,-5.9,1.1,/,/,/,/,
O=c1[nH]cnc2nn(C3OC(CO)C(O)C3O)nc12 (centres undefined),/,/,8.1,-0.9,0.4,/,/,/,
COc1ccc(C2CC(c3cccs3)=Nc3ccccc3S2)cc1 (centres undefined),-5.2,-1.6,2.0,39.6*,-0.5,2.4,5.0,2.7,
COc1ccc(N2C(=O)CC(N3CCN(Cc4ccc5c(c4)OCO5)CC3)C2=O)cc1 (centres undefined),-276.7,0.4,1.5,53.0*,1.9,-1.6,0.3,0.3,
O=c1nc2n(Cc3ccccc3)c3ccccc3cc-2c(=O)[nH]1,-16.4,-1.0,0.3,8.1,-3.6,2.6,/,/,
COc1ccccc1N/N=C/c1c(CO)cnc(C)c1O,0.6,1.2,6.6,20.6*,-6.2,5.2,34.4*,39.0*,
C=C(C)C1CC=C(C)/C(=N\NC(=O)CNc2cccc3ccccc23)C1 (centres undefined),-1.0,-6.7,-2.2,24.9*,-3.2,2.3,6.2,6.8*,
C#CCCC(=O)O[C@H]1CCC[C@@]2(C(=O)N(Cc3ccccc3)c3ccccc32)[C@H]1NC(=O)CCc1ccccc1,/,/,-1.5,0.4,/,/,/,/,
COc1cc2ccc(=O)oc2cc1O,/,-6.4,-9.1,95.0*,0.1,3.4,76.7*,83.1*,
O=c1nc2n(CCO)c3ccccc3cc-2c(=O)[nH]1,/,/,-4.4,17.6*,1.5,/,48.0*,54.3*,
CC(=O)C1(C(=O)Nc2cc(C)cc(C)c2)CC(c2ccccn2)=NO1 (centres undefined),/,/,-0.8,-0.9,/,/,/,/,
SMILES,GASC-1 inh,PP1 counter,NR1D1 modulator,proKLK7 act,PG9 binder,PP5 inh,KLK7 act conf,EDANS interfere,others
CC(C)CCNC(=O)CCCn1c(=O)[nH]c2ccc(Br)cc2c1=O,-12.7,3.2,6.6,0.2,-0.5,-7.7,/,/,
CCOc1ccc(-c2cc(C)n3nc(C(N)=O)cc3n2)cc1,0.3,1.0,-0.9,30.2*,0.0,2.8,49.5*,55.5*,
COC(=O)C1=CN(C(C)C)C=C(C(=O)OC)C1c1cccc(OC)c1,-3.8,-0.3,-1.7,38.6*,0.9,0.0,3.5,-4.5,
Nc1ccc(-c2nnc(-c3ccc(N)cc3)o2)cc1,1.1,5.4,-3.1,17.9*,1.1,0.7,35.5*,44.4*,
COc1cccc(NC(=O)c2cc(-c3ccc(OC)cc3OC)nc3ccccc23)c1,-1.6,-2.9,0.3,66.7*,0.2,-0.3,-13.7,-12.5,
CCn1c(=O)c2cc(C(=O)NCCC(C)C)sc2c2ccccc21,-17.2,-0.8,0.6,-2.2,-0.2,1.0,/,/,
CCOc1ccc(CCNC(=O)c2ccc3c(c2)NC(=O)C2CCCN32)cc1OCC (centres undefined),-25.4,1.4,/,/,/,0.7,/,/,
CCn1nc2cc(C(=O)NCCc3cccs3)ccc2c1OC,4.3,0.2,-1.1,17.6*,-0.7,-2.3,7.7,3.0,
c1ccc(COCCc2cn(Cc3ccccc3)c3ccccc23)cc1,/,/,-4.5,0.3,-0.3,/,/,/,
CCCC[C@H]1C2CC(OC(=O)Nc3ccc(Cl)cc3)C(C2)[C@H]2CCCCN21 (some centres undefined),/,/,-4.5,0.0,/,/,/,/,
CCOC(=O)c1cc2c(=O)n3ccccc3nc2n(CC(C)C)c1=NC(=O)c1ccco1,-23.2,-3.2,-8.3,29.7*,-2.7,-1.2,24.1*,25.6*,
CCC(C)n1c(=N)c(C#N)cc2c(=O)n3cc(C)ccc3nc21 (centres undefined),17.2,-3.0,1.8,3.3,0.3,-0.8,/,/,
CC(=O)c1ccc(N2CCN(S(=O)(=O)c3ccc4ccccc4c3)CC2)cc1,6.4,5.1,-4.3,-0.1,1.3,6.0,/,/,
CCCCN(CC)CCNC(=O)c1cc2c(=O)n(CC)c3ccccc3c2s1,14.3,-0.2,0.8,14.0*,-0.8,1.4,-1.3,-3.4,
C[C@@H]1Cc2cc(O)cc(O)c2C(=O)O1,/,/,5.2,-0.1,/,/,/,/,
CC1CC(=O)C2=C(C1)Nc1nc3ccccc3n1C2c1cccnc1 (centres undefined),-5.4,-2.7,-3.2,76.2*,-0.1,-2.4,64.2*,71.5*,

# High-throughput results as filed in PubChem BioAssay.
